# Reference: PubChem BioAssay AID932 (The Scripps Research Institute Molecular Screening Center, 2007)
# The whole screen tested about 200,000 compounds, of which about 5,100 (2.5%) were called active. The sample holds actives, similar compounds and a random draw of the others, so the mix is not that of the screen. A number with no mark means an inactive call.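 The calls were made as follows: active = activation above the screen-wide mean activation plus 3 SD (cut at about 130% in these data); inactive = the rest.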
# Experiment: STAT1 signaling activators, primary screen, cell-based, HTS, luciferase reporter (AID 932);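 also: raw ratio to IFN-gamma control signal so 100% means no change and 0% no light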
# Details: NIH 3T3 STAT1-luciferase reporter, IFN-gamma, luminescence; at 5.5 µM; hits give high values; 100% = IFN-gamma alone, no compound
row,SMILES,activation (% of control)
1,CC(C)C(=O)Nc1cccc(NC(=O)c2ccc([N+](=O)[O-])cc2Cl)c1,112%
2,CCOc1ccc(C(C)=O)cc1COC(=O)c1cnc(Cl)c(Cl)c1,101%
3,O=c1c2ccccc2nc(N/N=C/c2ccccc2)n1O,113%
4,c1ccc2cc3c(NCCN4CCOCC4)ccnc3cc2c1,137% (active)
5,CC(C)C(NC(=O)c1ccc(Cl)cc1)C(=O)O (centres undefined),110%
6,N#Cc1ccc(OCc2nnc(-c3ccc([N+](=O)[O-])cc3)o2)cc1,99.1%
7,COc1cccc(OC)c1C(=O)Nc1ccc(N2CCCCC2)cc1,103%
8,CCCCn1c(=O)c(C(C)=O)c(O)c2ccccc21,95.7%
9,COC(=O)c1ccc(NC(=O)c2ccco2)cc1,124%
10,O=C(NCc1ccccc1Cl)c1csc2c1CCCCC2,107%
11,Cn1cccc1/C=C1\SC(=O)N(CC(=O)Nc2ccc(F)cc2)C1=O,100%
12,CC(C)c1ccc(Nc2ncccc2C#N)cc1,135% (active)
13,Cc1ccccc1OCCC(=O)OCC(=O)NC(C)c1ccccc1 (centres undefined),99.7%
14,O=C(O)CC1S/C(=N\N=C/c2ccccc2O)N(c2ccc(O)cc2)C1=O (centres undefined),102%
15,CC(OC(=O)CNS(=O)(=O)/C=C/c1ccccc1)C(=O)Nc1ccc(S(=O)(=O)N2CCCC2)cc1 (centres undefined),89%
16,COc1ccc(C(=O)Nc2ccc(S(=O)(=O)NC(C)C)cc2)cc1,93.8%
17,Cc1nc(Cl)c2oc3ccccc3c2n1,103%
18,COc1ccc(C(=O)Nc2nc(-c3ccc(S(=O)(=O)N4CCOCC4)cc3)cs2)cc1,85.1%
19,CCCc1nc2ccccc2c(C(=O)OCC(=O)c2ccc3c(c2)NC(=O)CO3)c1CC,100%
20,CCN(CC)C(=O)c1sc2nc(-c3ccccc3)ccc2c1N,146% (active)
21,COc1ccc2ccccc2c1CNc1nnnn1C,99.2%
22,O=C1Nc2cc(Cl)c(Cl)cc2N(O)N1c1ccccc1Cl,82.7%
23,COc1ccc(-c2cn3cccnc3n2)cc1,118%
24,CCOc1nc(-c2ccc(OC)cc2)ccc1-c1noc(-c2cc(OC)c(OC)c(OC)c2)n1,102%
25,Cc1ccnc(NC(=O)c2ccc(NC(=O)c3ccco3)cc2)c1,129% (active)
26,O=C(/C=C/NCc1ccc(F)cc1)c1ccccc1,117%

row,SMILES,activation (% of control)
1,Cc1cc(C)nc(N/N=C/c2c(C)oc3ccccc23)n1,98.5%
2,O=C(Nc1ccc(Br)cn1)c1ccc([N+](=O)[O-])cc1Cl,142% (active)
3,CCCCCC(=O)Nc1ccc(S(=O)(=O)Nc2ccc(Cl)nn2)cc1,102%
4,Cc1cccc(C)c1NC(=O)C1CCCN1C(=O)OC(C)(C)C (centres undefined),104%
5,Cc1ccc(N(Cc2cc3ccccc3[nH]c2=O)C(=O)c2cccs2)cc1,91.2%
6,CNC(=O)COC(=O)c1cc(-c2ccc(OC)cc2)nc2ccccc12,99.7%
7,CC(C)Cc1cc(C(=O)NCCc2ccccc2)no1,130% (active)
8,CC(=O)c1sc(N/N=C/c2ccc(C(C)C)cc2)nc1C,158% (active)
9,O=C(CSc1ccccc1)Nc1ccc(NC(=O)c2ccco2)cc1,109%
10,O=C(Nc1cc2ccccc2oc1=O)C1CCCCC1,149% (active)
11,COc1ccc(N2CCN(C(=O)/C(C#N)=C/c3ccccc3)CC2)cc1,105%
12,COc1ccc2nc(NC(=O)[C@@H]3CCCN3C(=O)c3cccs3)sc2c1,103%
13,CC(C)(C)NC(=O)NC(=O)COC(=O)Cc1c(F)cccc1Cl,113%
14,COC(=O)c1sc(NC(=O)c2csc3c2CCCC3)nc1C,149% (active)
15,O=C1NC(c2ccc(-c3ccccc3[N+](=O)[O-])o2)C(C(=O)c2ccc(Cl)cc2)C(O)(C(F)(F)F)N1 (centres undefined),102%
16,COc1ccc(C)cc1NC(=O)CSc1nnc(CC(=O)Nc2ccccc2F)n1C,92.1%
17,CN1CCN(C(=O)/C(=C\c2ccc3c(c2)OCO3)NC(=O)c2cccs2)CC1,98.7%
18,O=C(CSCc1cccs1)N1CCCC1,129% (active)
19,C=C(C)C(=O)Nc1cccc(C(C)=O)c1,102%
20,Cc1occc1C(=O)Nc1nnc(C2CCCCC2)s1,107%
21,COc1cccc(OCC(=O)NNC(=O)c2cnccn2)c1,98.7%
22,O=C(Oc1cccc(N2C(=O)C3C4c5ccccc5C(c5ccccc54)C3C2=O)c1)c1ccco1 (centres undefined),102%
23,Cn1c(CNC(=O)c2ccccc2F)nnc1SCc1ccc(F)cc1,103%
24,Cc1ccc(-c2csc(NNC(=O)c3ccccc3)n2)cc1,102%
25,Cc1cc(NC(=O)c2cnn3cccnc23)n(-c2ccccc2)n1,89.3%
26,COc1cccc(NCCC(=O)c2cccc([N+](=O)[O-])c2)c1,116%

row,SMILES,activation (% of control)
1,Cc1csc(NC(=O)CSc2ccc(-c3ccc(F)cc3)nn2)n1,112%
2,CCC(=O)Nc1ccc(C(=O)Nc2cc(C)on2)cc1,107%
3,CC(=O)c1sc(NC(=O)c2ccc(C)cc2)nc1C,161% (active)
4,Cc1nonc1C1CCCN1Cc1nc(-c2ccc(F)cc2F)oc1C (centres undefined),96%
5,COc1cc(/C=N/n2c(C)n[nH]c2=S)ccc1OCc1ccccc1,144% (active)
6,Cc1cc(C)cc(N(CC(=O)NCCSCc2ccco2)S(C)(=O)=O)c1,102%
7,C=CCn1c(C)cc(C2=NNC(=NCC)SC2)c1C,15.6%
8,O=C(OCc1ccc([N+](=O)[O-])cc1)c1ccccn1,95.9%
9,CCc1ccc(C2C(C#N)=C(N)N(N(C)C)C3=C2C(=O)CCC3)s1 (centres undefined),105%
10,CCCCSc1nc2ccccc2[nH]1,121%
11,CC1CN(CCOc2ccccc2[N+](=O)[O-])CC(C)O1 (centres undefined),101%
12,Cc1ccccc1NC(=O)NC1(C(=O)N2CCCC2)CCCCC1,99%
13,CC(C)C(O)C1CCN(Cc2nc(Cc3ccccc3Cl)no2)CC1 (centres undefined),105%
14,O=C(NCCC1=CCCCC1)c1ccc(Cl)c([N+](=O)[O-])c1,110%
15,O=C(Cn1nnc(-c2ccccc2)n1)NCc1ccccc1,100%
16,O=C(Nc1nnc(C2CC2)s1)c1ccccn1,129% (active)
17,Cc1ccc(S(=O)(=O)N(NC2=NS(=O)(=O)c3ccccc32)C(=O)c2ccccc2)cc1,106%
18,N/C(=N\OC(=O)CC1CCCCC1)c1ccccc1,116%
19,COc1ccc(CCNC(=O)c2ccc(CS(=O)(=O)c3ccc(Br)cc3)o2)cc1OC,84.6%
20,Cc1ccc(-c2cc(C(=O)N3CCc4ccccc4C3)no2)cc1,97.3%
21,COc1ccc(CCNC(=O)C(=O)NCc2ccccc2C)cc1OC,96.8%
22,COc1ccc(CCNC(=O)/C(C#N)=C2\N=C(NC(=O)c3cccs3)c3ccccc32)cc1,95.7%
23,COC1=CCC2([N+](=O)[O-])CN(CC(=O)O)CC1([N+](=O)[O-])C2 (centres undefined),106%
24,CCC(=O)Nc1ccc(C(=O)N2CCN(C(=O)c3ccco3)CC2)cc1,99.8%
25,N/C(=N\OC(=O)c1ccc2c(c1)OCO2)c1ccc(Br)cc1,144% (active)
26,CS(=O)(=O)c1sc2nc(-c3ccccc3)cc(-c3ccccc3)c2c1N,104%

row,SMILES,activation (% of control)
1,CCS(=O)(=O)Nc1cccc(-c2cc(-c3ccccc3)c3cc(C)ccc3n2)c1,96.5%
2,Cc1ccn(-c2cccc(-n3ccc(C)n3)n2)n1,135% (active)
3,Cc1cc(C(=O)Nc2ccccc2N2CCOCC2)c2ccccc2n1,102%
4,Cc1cccc(NC(=O)c2ccc3ccccc3n2)n1,131% (active)
5,O=C(CN1C(=O)c2cccc3cccc(c23)C1=O)N1CCCCC1,89.3%
6,COc1ccc(C(=O)NC2CCN(C(=S)NCCc3ccccc3)CC2)cc1,91.9%
7,COc1ccccc1N1CCN(C(=O)c2cc(-c3ccc(Br)cc3)on2)CC1,99.6%
8,O=c1c2c(ncn1Cc1ccccc1)nc1n2CCC1,96.7%
9,O=C(Nc1ccc(-c2nnc(-c3ccccc3)o2)cc1)C1CCCO1 (centres undefined),168% (active)
10,CS(=O)(=O)N(CC(=O)N1CCCC1)Cc1ccccc1,98.3%
11,CN(CC(=O)NCCc1ccccc1)S(=O)(=O)c1cnc[nH]1,95.9%
12,CN(C)c1ccnc(Nc2ccc(F)cc2)c1C#N,98.2%
13,Cc1nc2sc(C(=O)c3ccccc3)c(N)c2c2c1CCCC2,113%
14,O=c1[nH]n(-c2ccc([N+](=O)[O-])cc2)c(=O)c2ccccc12,101%
15,CC(OC(=O)c1ccc2ccccc2n1)C(=O)c1ccccc1 (centres undefined),138% (active)
16,Cc1cc(C)nc(NNC2=CC(=O)CC(C)(C)C2)n1,115%
17,Cc1ccc(S(=O)(=O)N2CCC(C(=O)NCC3CCCO3)CC2)cc1 (centres undefined),99.9%
18,O=C(Cc1cccc2ccccc12)Nc1ccc2oc(-c3ccccc3)nc2c1,102%
19,COc1cc(CN2CCN(Cc3ccc(C)cc3)CC2)c([N+](=O)[O-])cc1OC,90.7%
20,CCN(/N=C/c1ccccc1)c1cc(=O)n(C)c(=O)[nH]1,98.7%
21,CN1CCN(c2ccc(NC(=O)c3ccc4c(c3)OCCO4)cc2Cl)CC1,144% (active)
22,COc1ccc(CCNc2nc(-c3cccc(NC(C)=O)c3)cs2)cc1OC,88.5%
23,COc1ccc(NC(=S)N2N=CCC2c2ccccc2)cc1 (centres undefined),135% (active)
24,COc1ccc(-c2nc3cnccn3c2NC(C)(C)CC(C)(C)C)cc1O,102%
25,C=CCN1C(=O)C(O)(CC(=O)c2ccccn2)c2ccccc21 (centres undefined),104%
26,COC(=O)c1ccc(NCC(=O)N2CCCCCC2)cc1,114%
